In PubChem BioAssay AID618 (Sanford-Burnham Center for Chemical Genomics, 2007) one finds outcome data, which are given here for 76 compounds.

Structures are written as SMILES. About 540 (0.62%) of roughly 87,000 compounds were called active. Entries that show only a call come without a potency. How the calls were made is not given here. The sample as a whole holds a higher share of actives than the screen did. Potency and affinity values are given separately.

The nature of this experiment: MT1-MMP gene expression reporter suppression – cell-based, luciferase reporter, luminescence (AID 618).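 Further: actives suppress MT1-MMP promoter-driven transcription so potencies describe inhibitors.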 As to conditions: MT1-MMP promoter luciferase reporter cells. (A reporter such as luciferase makes a cellular process visible.)
Turning to `C=CCn1c(C)cc(C(=O)CSc2n[nH]c(N)n2)c1C`, the compound was classed as inactive.
Under `O=C(c1cccn2c(=O)c3cc(Br)ccc3nc12)N1CCN(c2ccccn2)CC1` stands “inactive”; under `COc1ccc(C2C(C#N)=C(N)N3C(=C2C#N)Sc2ccccc23)cc1` (stereo unspecified), “inactive”; under `Cc1ccc(C(=O)n2cnnc2N)cc1`, “inactive”.
As to `Cc1noc(C)c1CSc1nc2ccccc2c(=O)n1-c1ccccc1`, the result was inactive.
With `CCn1nc(C(=O)NC2=NCCS2)c2ccccc2c1=O` the entry was “inactive”; with `O=C(CN1CCN(C(=O)c2ccco2)CC1)Nc1c2c(nc3c1CCC3)CCCC2`, “inactive”; with `CSc1sc(C(=O)O)c2c1C(=O)CCC2`, “inactive”.
As to `CS(=O)(=O)Nc1ccccc1C(=O)Nc1ccccc1Cl`, the call was inactive.
In the case of `CCC(=O)c1ccc(OCC(O)CN2CCN(C(c3ccccc3)c3ccccc3)CC2)cc1` (stereo unspecified), the compound was called inactive.
Regarding `O=C(Nc1cnccn1)c1ccncc1`, the compound was classed as inactive.
In the case of `CCOc1cccc(C(=O)Nc2nccs2)c1`, the outcome was inactive.
Consider `O=C(CSc1ccc(-c2nc3ccccc3[nH]2)cn1)N1CCN(C(=O)c2ccco2)CC1`, for which the compound was classed as inactive.
In the case of `COCCOC(=O)c1[nH]c2c(c1C)C(=O)CC(c1ccco1)C2` (stereo unspecified), the call was active.
For `OCCNc1nc(Nc2ccccc2)nc2ccccc12`, the compound was classed as inactive.
`COC(=O)[C@@]1(Cc2ccc(OC)cc2)[C@H]2c3cc(C(=O)N4CCCC4)n(CCF)c3C[C@H]2CN1C(=O)c1ccccc1`: the result was inactive.
Consider `COc1ccc(NC(=O)N2CCCC2C(=O)NCc2ccc(F)cc2)cc1` (stereo unspecified), for which the call was inactive.
With `O=C(c1ccco1)N1c2ccccc2Sc2ccccc21` the entry was “inactive”.
Regarding `Cc1ccc(-c2c(C(=O)N3CCOCC3)oc(=O)c3ccccc23)cc1`, the call was inactive.
On to `COC(=O)CCS(=O)(=O)c1nc(-c2ccccc2)cc(C(F)(F)F)n1`, for which the compound was called inactive.
Regarding `c1ccc(-c2nnc(-c3ccccn3)nc2NC2CCCCC2)cc1`, the compound was called active.
As for `CCOC(=O)c1nn(-c2ccc3c(c2)OCO3)cc1O`, the result was inactive.
On to `CCNc1nnc(-c2ccc(C)cc2)o1`, for which the result was inactive.
On to `O=C(OCn1ncc(Br)c(Br)c1=O)c1ccccc1Cl`, for which the result was inactive.
Regarding `CCOc1cc(C(=O)N2CCc3cc(OC)c(OC)cc3C2)ccc1OC(F)F`, the compound was classed as active.
Take `CNc1nnc(-c2cccc(N(C)C)c2)s1`: the result was inactive.
On to `Cc1ccc(-c2noc(-c3ccccc3Br)n2)cc1`, for which the compound was called inactive.
In the case of `CC(=O)c1cccc(NC(=O)c2cc3ccccn3n2)c1`, the outcome was inactive.
For the compound `COc1cccc2c1C(=O)c1c(O)c3c(c(O)c1C2=O)C[C@@](O)(C(=O)CO)C[C@@H]3O[C@H]1C[C@H](N)[C@H](O)[C@H](C)O1`, the result was inactive.
With `Cc1ccc(C(=O)NCCCNCCCNC(=O)c2ccc(C)nc2)cn1`, the compound was classed as inactive.
On to `O=C(CSCCO)Nc1ccc(C2CCCCC2)cc1`, for which the call was inactive.
Take `Cc1c(C(=O)OCc2ccccc2)[nH]c2c1C(=O)CC(c1ccco1)C2` (stereo unspecified): the result was active.
As to `Cc1cccc(-n2nnnc2SC(C)C(=O)NCCC2=CCCCC2)c1` (stereo unspecified), the compound was classed as inactive.
On to `CO/N=C/C(=N\Nc1ccc(C)cc1)C(=O)c1ccc(OC)cc1`, for which the result was inactive.
Take `O=C(NCc1ccccc1)C(c1cccnc1)N(Cc1ccco1)C(=O)c1ccccn1` (stereo unspecified): the outcome was inactive.
`COc1ccccc1-c1coc2c(CN3CCN(CCO)CC3)c(O)ccc2c1=O`: the compound was classed as inactive.
For the compound `CC(Oc1ccc(C(=O)NCCc2ccccc2)cc1)C(=O)O` (stereo unspecified), the call was inactive.
With `Cc1ccc(S(=O)(=O)Nc2ccnc3ccccc23)cc1` the entry was “inactive”; with `Cc1ccc(C(=O)Nc2sc3c(c2C#N)CCCCC3)cc1C`, “inactive”.
Turning to `CC(C)CC(=O)Nc1ccc(-c2cn3ccsc3n2)cc1`, the outcome was inactive.
Under `COC(=O)c1ccc(OC(=O)c2ccc(OCc3c(C)noc3C)c(OC)c2)cc1` stands “inactive”.
`Cc1cc(C)n(C(=O)c2nn(C)c(C)c2[N+](=O)[O-])n1`: the result was inactive.
Under `COc1cccc(-n2nnnc2SCC(=O)NC2CCCC2)c1` stands “inactive”; under `COc1ccc(-c2c(C)n([O-])c3c([n+]2=O)CCCC3)cc1`, “inactive”.
With `COc1ccc(NS(=O)(=O)c2cc(C)ccc2NC(=O)c2cc(C)oc2C)cc1` the entry was “active”.
For the compound `CC(=O)Nc1ccc(NC(=O)C2CCCN(c3ncccn3)C2)cc1` (stereo unspecified), the compound was classed as inactive.
`CCN(CC(O)Cn1c2ccccc2c2ccccc21)S(=O)(=O)c1ccc(C)cc1` (stereo unspecified): the outcome was inactive.
For the compound `COCCn1cc(C(=O)NCCCN2CCC(C)CC2)c2c3ccccc3n(C)c2c1=O`, the result was inactive.
As to `CC1(C)CC(=O)c2cnn(-c3nc4ccccc4[nH]3)c2C1`, the outcome was inactive.
Turning to `COC(=O)c1ccc2c(c1)C(C)(C)C(/C=C/c1ccc(OC)c(OC)c1OC)=[N+]2C`, the outcome was active.
As for `CNc1nc(-c2ccccn2)nnc1-c1ccccc1`, the compound was called inactive.
Under `CCOC(=O)N1CCN(CCC(=O)Nc2ccccc2OC)CC1` stands “inactive”; under `Cc1nc2ccccc2nc1N1CCC(C)CC1`, “inactive”; under `Cc1nc2ccc(-c3nc4ccccc4o3)cc2[nH]1`, “inactive”.
Under `COCCCNC(=O)c1cccc(C(=O)NCCCOC)c1` stands “inactive”.
Consider `CCc1nnc(NC(=O)CSc2nccn2-c2cccc(C)c2C)s1`, for which the compound was called inactive.
With `O=C(Nc1cnc2ccccc2c1)c1cccnc1` the entry was “inactive”; with `Cc1ccc2c(c1)CCCN2C(=O)C1CCCO1` (stereo unspecified), “inactive”.
As to `CN(C)C(=O)CSc1nnc2sc3ccccc3n12`, the outcome was inactive.
With `COc1cc(C(=O)N2CCN(c3cc(Cl)ccc3Cl)CC2)cc(OC)c1OC`, the compound was classed as active.
For `C/C(=C\C(=O)c1cccnc1)Nc1ccc(C(=O)O)cc1`, the call was inactive.
In the case of `O=C(Nc1nc2ccccc2s1)c1ccc(Cl)s1`, the outcome was inactive.
Take `c1ccc(-c2noc(CSc3nnc(Cc4cccs4)n3-c3ccccc3)n2)cc1`: the compound was called inactive.
With `COc1ccc(-c2cc3nc4n(c(=O)c3s2)CCC4)cc1` the entry was “active”; with `CCOc1ccc(C(=O)N2CCCC2)cc1OC`, “inactive”; with `Cc1nnc(SCC(=O)Nc2cc(C(F)(F)F)ccc2N2CCOCC2)o1`, “inactive”.
In the case of `Cc1ccc2nc(NC(=O)c3ccc(Cl)s3)sc2c1`, the compound was called inactive.
Regarding `Cc1cc(Cl)cc(C)c1OCCCCN1CCOCC1`, the outcome was inactive.
For the compound `CC(C)Cc1nnc(NC(=O)CCN2C(=O)c3ccccc3C2=O)s1`, the result was inactive.
For `COc1ccc(CSc2nnc(C)n2N)cc1`, the result was inactive.
Consider `Cc1cc2nc(-c3ccc(NC(=O)C(C)C)cc3)oc2cc1C`, for which the outcome was inactive.
On to `CN(C)C(=O)N1CCC(C(=O)NCc2ccc(F)cc2Cl)CC1`, for which the compound was classed as inactive.
As to `COc1ccc(NC(=O)NC(C)(C(F)(F)F)C(F)(F)F)cc1`, the call was inactive.
`CCOC(=O)N1CCC(N2C(=O)c3ccc(C(=O)O)cc3C2=O)CC1`: the call was inactive.
On to `O=C1[C@@H]2C(c3ccccc3Cl)=NO[C@@H]2C(=O)N1Cc1ccccc1`, for which the compound was called inactive.
For the compound `CN(C)CCCN1c2ccccc2Sc2ccc(Cl)cc21`, the result was inactive.
